# PI5P4K alpha inh = qHTS for Inhibitors of phosphatidylinositol 5-phosphate 4-kinase (PI5P4K). Phosphatidylinositol 5-phosphate 4-kinase type-2 alpha (Homo sapiens), P48426. PI5P4Kalpha enzyme, ADP-Glo luminescence, 60 min; stronger effect = lower value. max response, %. hit rate 1.2% among 330,000. AID 652105, 2013; active = max response of -50% or lower; inconclusive = between -30% and -50%; inactive = -30% or higher; note: value at the top dose of about 77 µM; % is set by controls: 0 for no effect and ±100 for the full control effect
#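 Controls without substrate or without enzyme flank wells where PI5P4Kalpha converts substrate using 5 microM ATP (final). Incubation lasts 60 minutes at room temperature; ADP formed is read by ADP-Glo luminescence.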
# POLB inh = qHTS Assay for Inhibitors of DNA Polymerase Beta. Pol beta primer extension/strand displacement, fluorescence kinetic. Potency, µM (doses to about 114 µM), for inactives: at the highest dose activity change, negative = inhibition, hits mostly inhibitors. hit rate 1.3% among 340,000. AID 485314, 2010; note: potency is the fitted concentration of half-maximal effect; % is set by controls: 0 for no effect and ±100 for the full control effect
#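 Enzyme-only controls used 10 nM Pol beta; buffer lacking enzyme served as negative control. Compound preincubated 15 min, then 50 nM substrate added; 0 and 10 min reads at room temperature.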
# PI4K2A inh = qHTS for small molecular inhibitors of PI4K2A | Phosphatidylinositol 4-kinase type 2-alpha (Homo sapiens), Q9BTU6 | purified PI4K2A, ADP-Glo luminescence, 1 h; stronger effect = lower value | activity change, negative = inhibition, % at 76.9 µM | hit rate 0.13% among 420,000; in the data active = activity change below about -50%; inconclusive = mostly about -30% to -49%;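 note: -100% = wells without enzyme as full effect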
#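 ADP-Glo luminescence measured ADP generated by PI4K2A enzyme (4 ug/mL before mixing) with 1.2 mM PI substrate (pre-mix) and 300 microM ATP (pre-mix). Tris pH7.5 buffer with MgCl2, Triton X-100; 1 h reaction at ambient temperature.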
# Pol kappa inh = qHTS for Inhibitors of Polymerase Kappa. hit rate 0.53% among 400,000. purified Pol kappa, fluorescent DNA synthesis assay, 10 min. AID 588579, 2011. DNA polymerase kappa (Homo sapiens), Q9UBT6. Potency, µM (doses to about 107 µM), for the others: at the top dose activity, negative = inhibition, most hits filed as inhibitors; note: potency is the fitted concentration of half-maximal effect; % is set by controls: 0 for no effect and ±100 for the full control effect
#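 50 nM final substrate added after 15 min RT preincubation of 10 nM Pol kappa with compound; fluorescence read at 0 and 10 min.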
# Pol eta inh = qHTS for Inhibitors of Polymerase Eta; DNA polymerase eta (Homo sapiens), Q9Y253; recombinant Pol eta, fluorescent DNA replication assay; Potency, µM (series often up to 114 µM), inactives show at the top dose activity change, negative = inhibition, actives largely listed as inhibitors; hit rate 1.2% among 390,000; AID 588591, 2011; note: potency is the fitted concentration of half-maximal effect; % is set by controls: 0 for no effect and ±100 for the full control effect
# Target sequence (Q9Y253 whole entry, looked up): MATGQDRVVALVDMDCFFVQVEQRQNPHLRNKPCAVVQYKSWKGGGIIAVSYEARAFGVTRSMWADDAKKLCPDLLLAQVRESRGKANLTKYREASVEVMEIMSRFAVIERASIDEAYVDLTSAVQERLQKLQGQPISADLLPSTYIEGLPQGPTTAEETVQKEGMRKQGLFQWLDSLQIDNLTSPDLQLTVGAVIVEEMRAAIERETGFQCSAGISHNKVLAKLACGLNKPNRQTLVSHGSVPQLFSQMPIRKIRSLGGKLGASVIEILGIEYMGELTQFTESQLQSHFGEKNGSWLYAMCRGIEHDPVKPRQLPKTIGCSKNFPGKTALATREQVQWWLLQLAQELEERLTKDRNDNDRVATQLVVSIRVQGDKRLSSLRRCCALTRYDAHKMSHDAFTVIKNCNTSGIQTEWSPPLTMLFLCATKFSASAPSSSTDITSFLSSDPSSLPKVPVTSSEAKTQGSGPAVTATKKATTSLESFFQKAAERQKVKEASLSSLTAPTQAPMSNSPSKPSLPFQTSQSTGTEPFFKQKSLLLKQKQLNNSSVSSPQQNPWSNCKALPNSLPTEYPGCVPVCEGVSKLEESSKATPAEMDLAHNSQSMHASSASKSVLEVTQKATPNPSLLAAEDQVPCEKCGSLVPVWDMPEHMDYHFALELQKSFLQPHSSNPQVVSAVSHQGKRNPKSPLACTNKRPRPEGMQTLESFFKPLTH
#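 Pol eta at 10 nM preincubated with compounds 15 min at room temperature; reaction started with fluorescent substrate (50 nM final) and read kinetically at 0 and 10 min.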
# Pol iota inh = qHTS for Inhibitors of Polymerase Iota. Pol iota fluorescent replication assay, 10 min. DNA polymerase iota (Homo sapiens), Q9UNA4. AID 588590, 2011. hit rate 1% among 390,000. Potency, µM (highest dose often 115 µM), without a hit: at the top dose activity, negative = inhibition, actives largely listed as inhibitors; note: potency is the fitted concentration of half-maximal effect
#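 Pol iota at 10 nM preincubated 15 min with compounds at room temperature; reaction started with fluorescent substrate, 50 nM final. Fluorescence read kinetically at 0 and 10 min; buffer-only wells as negative control.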
# * hit, by the source's call; ? = inconclusive; / = not tested or not shown; ! = not confirmed by another sample; [ ] = another dose, or the depositor's remark. In the library only some 2.8% were active in any assay of this set; here they are far more common. Unless noted, calls come from the whole dose curve; as a rule, active = well fitted inhibition curve with a large enough effect; inconclusive = small, poorly fitted or top-dose-only effect, or another doubt; inactive = no such curve, though single readings can be large or run the other way.
SMILES,PI5P4K alpha inh,POLB inh,PI4K2A inh,Pol kappa inh,Pol eta inh,Pol iota inh
O=C1CC(=O)CC(c2ccco2)C1,0,?,1,?,18µM*,?
COC(=O)c1cc(=O)n2c(-c3ccccc3)csc2n1,-1,-1%,2,-6%,-1%,10%
O=C1CC(c2ccccc2)Sc2nc3ccccc3n21 (stereo not drawn),1,-3%,-6,2%,-18%,53%
Cc1nnn(-c2nonc2N)c1C(=O)N/N=C/c1ccccc1O,-13,45µM*,-11,-18%,?,?
C=CCn1c(=O)c(CCC(=O)Nc2ccc(N3CCOCC3)cc2)nc2cc(C(F)(F)F)ccc21,-53*,6%,-2,?,79µM*,?
O=C(Nc1ccc(Cc2ccc(NC(=O)C3CC3)c(O)c2)cc1O)C1CC1,-2,-2%,-13,-8%,-3%,13%
O=C(N/N=C\C=C\c1ccco1)c1cncc(Br)c1,-53*,?,-11,89µM*,?,20µM*
O=c1[nH]c(=S)c2[nH]c(=S)n(-c3ccccc3)c2[nH]1,-84*,/,10,-23%,-5%,59%
Cc1ccc(SCCC(=O)OC(C(=O)NC(N)=O)C(C)C)cc1 (stereo not drawn),-67*,-17%,1,-7%,-7%,79%
CC(C)(C)n1ncc2c(=O)n(Cc3cc(Cl)ccc3Cl)cnc21,/,/,/,6%,/,-8%
COc1ccc2c(c1)c(C(C)=O)c(C)n2C,5,-13%,6,-11%,0%,48%
CC(=O)N(C)c1ccc(NC(=S)NC(=O)/C=C/c2ccco2)cc1,-28,-7%,-10,-21%,-22%,-6%
COc1ccc(CNCCc2ccc([N+](=O)[O-])cc2)c(OC)c1OC,0,39%,2,-9%,-11%,6%
COC(=O)C1=C(C)N(CCCC(=O)O)C(=O)NC1c1ccc(C#N)cc1 (stereo not drawn),-63*,/,-6,-14%,5%,14µM*
Cc1nc(SCC(=O)NCc2ccco2)c2c3c(sc2n1)CCCC3,-15,6%,-10,-22%,?,3%
CCN(CC)CCCNc1nc2ccccc2c2nc(-c3ccncc3)nn12,2,35µM*,-2,?,20%,?
Cc1ccc(Cn2ncc(Cl)c(Cl)c2=O)cc1,-18,29%,14,-11%,-4%,-8%
O=C(Cc1ccc(F)cc1)N/N=C/c1ccc(-c2ccc(Cl)c(C(=O)O)c2)o1,-11,0%,-5,12%,-12%,23%
O=C(NCC(c1ccco1)N1CCCCC1)c1ccc(S(=O)(=O)Nc2ccccc2Cl)cc1 (stereo not drawn),0,/,2,-9%,0%,-7%
CCOC(=O)C1=C(C)Nc2ccccc2N/C1=N\S(=O)(=O)c1cc(C(=O)O)ccc1Cl,-3,/,0,-22%,35µM*,?
O=C(NNC(=O)c1ccc(NC(=O)c2ccccc2)cc1)c1ccccc1,-8,79µM*,-21,-9%,-9%,?
Fc1cccc(-c2nn[nH]n2)c1,-12,5%,10,3%,-7%,15%
N#CC1C(=O)NC(=O)C(C#N)C12CCCC2 (stereo not drawn),-51*,/,-7,/,/,/
CC1(C)C(=O)Nc2ccccc2N1C(=O)COC(=O)C12CC3CC(CC(O)(C3)C1)C2,?,20µM*,-4,?,14µM*,50µM*
COc1ccc(/C=C2\SC(=Nc3ccccc3)NC2=O)cc1,/,0%,/,/,/,/
SMILES,PI5P4K alpha inh,POLB inh,PI4K2A inh,Pol kappa inh,Pol eta inh,Pol iota inh
Cc1cc(C)c2oc(C(=O)Nc3sc4c(c3C(=O)NCc3ccco3)CCC4)cc(=O)c2c1,/,31%,-6,14%,-6%,20%
O=C(COc1ccc(Cl)cc1Cl)Nc1ccc(C(=O)Nc2ccccc2C(=O)O)cc1,-57*,32µM*,-5,-33%,8%,?
O=C1Cc2cccc(=O)c(O)c2C(=O)O1,-26,/,-6,/,8.9µM*,/
COc1cc(-n2nc(C)c3c2OC(N)=C(C#N)C3c2ccccc2)c(Cl)c(Br)c1O (stereo not drawn),-57*,1%,-2,-19%,?,?
CCOC(=O)C1CCN(C(=O)Nc2ccc3c(c2)nc(C)n3C)CC1,/,-2%,8,-2%,-6%,16%
CCCCNS(=O)(=O)CC1NCc2cc(OC)ccc21 (stereo not drawn),/,/,-6,/,/,/
O=C(Nc1cc(S(=O)(=O)N2CCOCC2)ccc1O)c1ccc(S(=O)(=O)N2CCCCC2)cc1,0,/,2,1%,-9%,5%
CN(C)c1ccc(/C=C/c2ccnc3ccc4ccccc4c23)cc1,/,/,/,28µM*,/,?
O=C/C=C/c1coc2ccc3ccccc3c2c1=O,0,-1%,5,-4%,-3%,?
N#Cc1sc2nc(-c3ccccc3)cc(-c3ccco3)c2c1N,-100*,40µM*,?,50µM*,8.9µM*,0.79µM*
O=c1ccc2cc(O)c(O)cc2o1,-6,0%,?,3.5µM*!,-2%,?
Cc1c(Cl)cccc1NC(=O)CN1C(=O)CSc2ccc(S(=O)(=O)N3CCCC3)cc21,/,-2%,-3,-12%,-15%,4%
CCOC(=O)Cc1cc(=O)c2c(=O)n(-c3ccccc3)[nH]c2[nH]1,-25,2%,-19,22µM*,-11%,22µM*
CCN(c1ccccc1)S(=O)(=O)c1ccc(Oc2ccc(-n3ccnc3)cc2)nc1,0,40µM*,0,-10%,4%,9%
COc1ccc2c(c1)C1OCCC1C(c1ccco1)N2 (stereo not drawn),-2,/,-13,-19%,-4%,79µM*
COc1ccc2c(c1)c(=O)oc1cc(OCC(=O)N3CCC(C)CC3)ccc12,/,22µM*,-5,?,79µM*,18µM*
COC(=O)[C@@]12C[C@@H](CC(=O)NCC34CC5CC(CC(C5)C3)C4)C(=O)N(Cc3ccccc3)C1=CCC(C)(C)C2,-2,/,1,/,/,/
COc1ccc(OC)c(NC(=O)Nc2nc(C(C)N)cs2)c1 (stereo not drawn),-5,/,-5,/,/,/
O=C(CSc1nnc(NC(=O)c2ccccc2)s1)NCc1ccco1,-11,3.2µM*,-3,-17%,-10%,-9%
Cc1ncc(CO)c(/C=N/NC(=O)c2cc(O)c(O)c(O)c2)c1O,/,0.32µM*,/,/,/,/
CC(=O)Nc1ccccc1-c1nc2ccccc2n(C(C)C(=O)Nc2ccccc2C(F)(F)F)c1=O (stereo not drawn),/,10%,-4,5%,/,-18%
